The structures appear in SMILES notation. Where a name gives a salt, the structure may show the parent alone. ± gives the standard deviation of the averaged measurements.

In the experiment the test system is Toxoplasma gondii RH (in HFF). Put plainly: parasite growth relative to the screen mean (all compounds = 100%); higher = less inhibition of parasite growth. To be noted: 5 µM; 72 h; oxygen 21 %. In outline: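 Confluent human foreskin fibroblasts in 96-well plates received library compounds by pin transfer at 5 µM final, taken from 10 mM DMSO stocks. Within 2 h the cells were infected with RH β-Gal–GFP Toxoplasma at MOI 1:5 and cultured 72 h at 21% O2. A CPRG β-Gal assay read against in-plate standard curves gave parasite number, and growth is stated relative to the screen mean, where all compounds = 100%, averaged across two screens.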
`CC1(C)CC(=O)C(C2C3=C(CC(C)(C)CC3=O)Oc3ccccc32)C(=O)C1` (stereo not drawn) had a parasite growth of 127 ± 18%.
In turn, `CC(C)[N+]1(C)[C@@H]2CC[C@H]1C[C@@H](OC(=O)C(CO)c1ccccc1)C2` (stereo partly drawn) [Ipratropium bromide] displayed a parasite growth of 76.1 ± 21%.
`COc1ccc(CCN(C)CCCOc2ccc(S(=O)(=O)c3c(C(C)C)c4ccccc4n3C)cc2)cc1OC`: the parasite growth is under 0%.
`NS(=O)(=O)C#Cc1ccccc1` [Pifithrin->m] gave a parasite growth of 123 ± 13%.
As for `Cc1cc2nc3c(=O)[nH]c(=O)nc-3n(C)c2cc1C=O`, the parasite growth is 22.6 ± 1.9%.
In turn, `O=S1(=O)c2cccc3cccc(c23)N1CCCN1CCN(c2ccc(F)cc2)CC1` [Fananserin] came in with a parasite growth of 130 ± 14%.
Compound `CC12CC3CC(C)(C1)CC(N)(C3)C2` [Memantine hydrochloride] returned a parasite growth of 123 ± 4.8%.
In turn, `CC(C)CC(NC(=O)OCC1c2ccccc2-c2ccccc21)C(=O)O` (stereo not drawn) showed a parasite growth of 59.8 ± 23%.
In the case of `Clc1ccc2nsnc2c1NC1=NCCN1` [Tizanidine hydrochloride] it was 113 ± 2.4%; in that of `CN1CCN2c3ncccc3Cc3ccccc3C2C1` (stereo not drawn) [Mirtazepine], 92.3 ± 34%.
`N=C(N)c1ccc(N2CCN(C3CCN(CC(=O)O)CC3)CC2)cc1` had a parasite growth of 128 ± 33%.
In turn, `CC(C)(Oc1ccc(Cl)cc1)C(=O)O` [Clofibric acid] yielded a parasite growth of 127 ± 43%.
`COc1ccc([C@@H]2Sc3ccccc3N(CCN(C)C)C(=O)[C@@H]2OC(C)=O)cc1` [Diltiazem hydrochloride]: the parasite growth came to 94.4 ± 43%.
On to `c1ccc(CN2CCC3(CCc4ccccc43)CC2)cc1` [L-693,403 maleate], for which the parasite growth was 135 ± 10%.
`OC[C@H]1NC[C@@H](O)[C@@H](O)[C@@H]1O` [1-Deoxymannojirimycin hydrochloride] displayed a parasite growth of 141 ± 9.1%.
Compound `O=[N+]([O-])c1cccc2c(Br)[nH]nc12` [3-Bromo-7-nitroindazole] had a parasite growth of 123 ± 5.8%.
In the case of `CCCCCCC(=O)OC1CC(C)(C)NC(C)(C)C1` [TMPH hydrochloride] it was 123 ± 14%; in that of `CC(=N)NCc1cccc(CN)c1` [1400W dihydrochloride], 74 ± 48%.
As to `NC(=O)N1C(=O)/C(=C(\O)c2cccs2)c2cc(Cl)ccc21` [Tenidap], the parasite growth came to 134 ± 18%.
With `CC(C)C(=O)c1c(C(C)C)nn2ccccc12` [Ibudilast], the parasite growth worked out at 75.7 ± 12%.
In the case of `N#C/C(=C\c1ccc(O)c(O)c1)C(=O)NCCCc1ccccc1` it was 154 ± 16%; in that of `NCC(O)(CS(=O)(=O)O)c1ccc(Cl)cc1` (stereo not drawn) [2-Hydroxysaclofen], 132 ± 20%.
As for `COc1cc2c(cc1OC)-c1cc3nc4ccccc4nc3n1C(C)(C)C2`, the parasite growth was under 0%.
The compound `CCCCNC(=O)[C@@H]1Cc2ccccc2N1C(=O)[C@@H](N)CC` [Butabindide oxalate] yielded a parasite growth of 130 ± 7.7%.
On to `O=C(NCCO[N+](=O)[O-])c1cccnc1` [Nicorandil], for which the parasite growth came to 109 ± 12%.
`CS(=O)(=O)Nc1ccc([N+](=O)[O-])cc1Oc1ccccc1` [Nimesulide] showed a parasite growth of 98.5 ± 4.5%.
Regarding `NS(=O)(=O)c1cccc2c1c([N+](=O)[O-])cc1nc(O)c(O)nc12`, the parasite growth is 144 ± 9.6%.
In the case of `Cc1ccc(NC2=CC(=O)c3sc(C)nc3C2=O)cc1` [Ryuvidine], the parasite growth was under 0%.
In turn, `O=C(O)CCC/C=C\CC1C(O)CC(O)C1/C=C/C(O)COc1cccc(Cl)c1` (racemic) [(±)-Cloprostenol sodium salt] registered a parasite growth of 121 ± 15%.
Consider `CC(=O)N1CCN(c2ccc(OCC3COC(Cn4ccnc4)(c4ccc(Cl)cc4Cl)O3)cc2)CC1` (stereo not drawn) [Ketoconazole], for which the parasite growth came to 186 ± 29%.
Take `CCOC(=O)[C@]12CC1/C(=N\O)c1ccccc1O2` (stereo partly drawn): the parasite growth is 83 ± 23%.
As to `N#C/C(=C(/N)Sc1ccc(N)cc1)c1ccccc1C(F)(F)F`, the parasite growth stood at 113 ± 29%.
In the case of `c1ccc2nc(C3=NCCN3)cnc2c1` [BU 239 hydrochloride] it was 102 ± 22%; in that of `CC(NC(=O)c1ccccc1/N=C/c1c(O)ccc2ccccc12)c1ccccc1` (stereo not drawn) [Sirtinol], 97.5 ± 34%; in that of `COC(=O)Nc1ccc2[nH]cc(CCNC(C)=O)c2c1`, 81 ± 2.9%.
`Nc1ncnc2c1nc(Br)n2[C@@H]1O[C@@H]2COP(=O)(O)O[C@H]2[C@H]1O` [8-Bromo-cAMP, sodium salt] yielded a parasite growth of 125 ± 25%.
As for `O=C1Cc2c([nH]c3ccc(Br)cc23)-c2ccccc2N1` [Kenpaullone], the parasite growth worked out at 100 ± 12%.
Take `CCC1=C(C)CN(C(=O)NCCc2ccc(S(=O)(=O)NC(=O)N[C@H]3CC[C@H](C)CC3)cc2)C1=O` [Glimepiride]: the parasite growth turned out to be 149 ± 43%.

The values are drawn from the supplement of paper PMC4894684.
